The campaign covered roughly 69,000 compounds. About 8,600 (12%) showed an effect of 50% or more. The full list was thinned out, with strong results kept by preference.

The test system of this assay is Plasmodium berghei. The assay is described as follows: Screen against P. berghei liver stage (PbLuc), transformed with Luciferase, at 10uM. The assay is classed as functional, HepG2. The note with it: tested at 10 uM.
Consider `Cc1ccc2nc(C)c(C)c(C(=O)N3CCC4(CCO4)CC3)c2c1`, for which the INHIBITION amounted to 33.3%.
Take `O=C(c1nc2c(o1)CN(CC1CCC1)C2)N1CCCC1`: the INHIBITION is on record as -15.6%.
`CS(=O)(=O)NCCC1CCCCN1C(=O)NCCc1ccccn1` (stereo unspecified): the INHIBITION came to -25.6%.
Next, `Cc1ncsc1C(=O)N1CCCC1c1c(C)nn(C)c1C` (stereo unspecified): 16.6%; `O=C(c1ccncc1)N1CCC2(CC1)C(=O)Nc1ccccc12`: -16.9%; `O=C(CCn1ccnc1)N1C[C@@H](O)[C@H](Oc2cccc(F)c2)C1`: -31%.
Next, `Cn1nnc2c(N3CC(C(=O)NCc4ccccc4F)C3)ncnc21`: 15.7%.
Next, `CCOC(=O)N1[C@@H](c2ccco2)[C@@H](CO)C[C@]12CCCCNC2=O`: 1.04%; `CCC(C(=O)NCCc1coc(-c2ccc(C)cc2)n1)N(C)C` (stereo unspecified): 10.5%.
As to `Cc1cnc(CNc2ncc(C)c(-c3cnn(C)c3)n2)cn1`, the INHIBITION is reported as 39.4%.
On to `CC(C)C(=O)N1CCCC2(CCCN2Cc2cccnc2)C1` (stereo unspecified), for which the INHIBITION is 10.5%.
Consider `COc1ccc(CC(=O)NC(CC(=O)O)c2ccc(F)cc2)cc1OC` (stereo unspecified), for which the INHIBITION came out at 29%.
Consider `O=C(c1ccoc1)N1CCO[C@]2(CCC[C@@H]2COCc2ccncc2)C1`, for which the INHIBITION is on record as -6.23%.
Consider `CCOc1cc(C)nc(N2CCN(C(=O)CC)CC2)n1`, for which the INHIBITION is listed as 8.25%.
Take `c1ccc(CCN2CCC(OCC3CCCCO3)CC2)nc1` (stereo unspecified): the INHIBITION is listed as 7.24%.
With `COc1cc(N2C[C@H]3CN(CC(=O)N(C)C)C(=O)[C@H]3C2)ncn1`, the INHIBITION is reported as 42.3%.
Consider `CCCC(O)CN1CC(C)(C)CN(C(=O)CCc2ccccc2)CC1=O` (stereo unspecified), for which the INHIBITION is listed as 20%.
On to `COc1cc(OC)cc(C(=O)N(C)Cc2nnc3ccccn23)c1`, for which the INHIBITION was -6.14%.
As to `COCC(=O)NCC1Cn2nnc(-c3ccncc3)c2CO1` (stereo unspecified), the INHIBITION is listed as -4.02%.
On to `COc1ccc(CNC(=O)Nc2ccc(S(=O)(=O)C(F)F)cc2)cc1`, for which the INHIBITION was determined as 66.2%.
`CNC(=O)Cc1n[nH]c(-c2cncc(Br)c2)n1`: the INHIBITION was -6.61%.
Next, `CC(C)CN1C[C@H]2CCN(C(=O)c3ccccn3)CC[C@H]2S1(=O)=O`: -19.6%; `CCS(=O)(=O)N1CCN(Cc2cccnc2)c2nc(C)ccc2C1`: 38.1%.
For `Cc1ccc(N2CCN(CC3CC3)C3(CCN(C(C)C)CC3)C2=O)cn1`, the INHIBITION was 27.5%.
For the compound `CC1CS(=O)(=O)CCN1CCCc1ccc(C(F)(F)F)cc1` (stereo unspecified), the INHIBITION amounted to 10.1%.
Next, `Fc1ccc(N2CCC3(CC2)CC(OCc2cccnc2)CO3)cc1` (stereo unspecified): 33.4%; `Cc1ccc([C@H]2CN(CCO)C[C@@H]2NC(=O)CN2CCCCC2=O)o1`: 4.93%.
Next, `O=C(O)c1cc(S(=O)(=O)Nc2cc(F)cc(F)c2)cc2c1OCCO2`: 40%; `COCC1CN(C(=O)Cc2ccsc2)Cc2c1cnn2C` (stereo unspecified): 46.2%; `c1ccc(C2CCN(c3ncnc4c3CCNC4)CC2)cc1`: 83%.
Next, `N#Cc1ccc(C(=O)N2CCC(c3ncc[nH]3)CC2)cn1`: 51.2%.
For `O=C(O)c1ccccc1-c1ccc(CN2CC(O)C2)cc1`, the INHIBITION came to -13.7%.
Next, `CCS(=O)(=O)NCC1Cn2nnc(-c3ccccc3)c2CO1` (stereo unspecified): 54.4%; `CC(=O)N1CCC(c2nccnc2-c2ccc(F)cc2)CC1`: 43.6%.
Next, `CC(Cn1ccnc1)NC(=O)NCc1ccc2c(c1)OCCO2` (stereo unspecified): -9.76%; `CNC(=O)NC(C)c1nc(-c2ccccc2)c[nH]1` (stereo unspecified): -51.8%; `CN(Cc1ccco1)Cc1cnc2n1CCN(S(C)(=O)=O)CC2`: 31.9%.
As for `Cc1ccc(N2C[C@@H]3OCCN(CC4CC4)[C@@H]3C2)nn1`, the INHIBITION came out at 35.5%.
As to `COc1ncccc1NC(=O)NC(CCCO)c1ccccc1` (stereo unspecified), the INHIBITION is 25.4%.
Next, `CN(Cc1noc(C2CC2)n1)C1CCCN(c2cccnn2)C1` (stereo unspecified): 5.9%.
Next, `Cc1nc(NC(=O)c2ccc(-n3ncc(C#N)c3N)cc2)sc1C`: 50.3%; `Cc1cc(C2CCCN2C(=O)CN(C)Cc2ccccc2)no1` (stereo unspecified): 58.7%; `CCc1cccc2cc(CN)c(=O)[nH]c12`: 10.365%.
In the case of `CCn1cc(CN2CCC(NS(C)(=O)=O)CC2)cc1C#N`, the INHIBITION amounted to 62.4%.
Next, `Cc1cccc(CO[C@@H]2CC[C@H]3[C@H]2OCCN3Cc2cc(C)on2)n1`: -46.8%; `O=C(O)c1c(-c2cncnc2)ncc2c1CCN(Cc1cccnc1)C2`: 96.1%; `CCCc1nnc2sc(CC3CN(Cc4ccccc4)CCO3)nn12` (stereo unspecified): 59.2%.
Next, `COCCN1C[C@@H]2CN(Cc3ccc(F)cc3)C[C@@H]2C1=O`: 0.112%; `O=C(Nc1cc(-c2ccccc2)on1)N1CCN(CCO)CC1`: 43.9%; `CN1[C@@H]2CC[C@H]1CN(c1nc(-c3ccncc3)nc3c1cnn3C)CC2`: 71.3%.
Consider `CCOC(=O)NCCC(=O)NCc1ccc(Oc2ccc(F)cc2)nc1`, for which the INHIBITION worked out at 61.5%.

The values are drawn from ChEMBL document CHEMBL4513216, “Probing the Open Global Health Chemical Diversity Library for Multistage-Active Starting Points for Next-Generation Antimalarials” (ACS Infect Dis, 2020).
